# Measured values as given in PubChem BioAssay (Tox21).
# Several values for one entry are separate records, joined by “and”; a condition that tells them apart may be missing. Identical values can stand only once. More than one record can exist for a structure, and the calls need not agree. Activity calls are given as the source filed them. Entries that show only a call come without a potency. Unless noted, calls come from the whole dose curve; as a rule, active = well fitted curve in the direction sought with a large enough effect in the repeat runs; inconclusive = weak or mixed curves; inactive = no such curve, though single readings can be large; an effect the other way counts as inactive or inconclusive.
# Experiments:
# [1] = qHTS assay to identify small molecule antagonists of the thyroid receptor (TR) signaling pathway - cell viability counter screen (AID 743064); note: nearly all actives have a fitted effect of over 50% in size
# Outline: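 Compounds were tested on GH3.TRE-Luc cells in the presence of T3 at 1 nM final. Following 23.5 h at 37 °C, cell viability was quantified by CellTiter-Fluor.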
# [2] = qHTS assay to identify small molecule antagonists of the thyroid receptor (TR) signaling pathway (AID 743065); note: nearly all actives have a fitted effect of over 55% in size; note: potency is the fitted concentration of half-maximal effect
# Outline: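 Antagonism measured as loss of luciferase signal in GH3 cells stably carrying a TRE-luciferase reporter, co-treated with compound and T3 (1 nM final) for 23.5 h at 37 C. Viability was read in the same well by CellTiter-Fluor.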
# [3] = system: thyroid hormone receptor (rat, GH3 cells); assay: qHTS assay to identify small molecule agonists of the thyroid receptor (TR) signaling pathway (AID 743066; calls by dose curve)
# [4] = target: Estrogen receptor (Homo sapiens) (UniProt P03372); assay: qHTS assay to identify small molecule antagonists of the estrogen receptor alpha (ER-alpha) signaling pathway (AID 743069; active = well fitted curve in the direction sought with a large enough effect in the signal ratio in the repeat runs, not every such curve was filed as active; inconclusive = weak or mixed curves, or effect the other way; inactive = no such curve, though single readings can be large or run the other way; the % refers to the signal ratio; note: potency is the fitted concentration of half-maximal effect)
# Sequence of Estrogen receptor (Homo sapiens) (P03372 whole entry, looked up): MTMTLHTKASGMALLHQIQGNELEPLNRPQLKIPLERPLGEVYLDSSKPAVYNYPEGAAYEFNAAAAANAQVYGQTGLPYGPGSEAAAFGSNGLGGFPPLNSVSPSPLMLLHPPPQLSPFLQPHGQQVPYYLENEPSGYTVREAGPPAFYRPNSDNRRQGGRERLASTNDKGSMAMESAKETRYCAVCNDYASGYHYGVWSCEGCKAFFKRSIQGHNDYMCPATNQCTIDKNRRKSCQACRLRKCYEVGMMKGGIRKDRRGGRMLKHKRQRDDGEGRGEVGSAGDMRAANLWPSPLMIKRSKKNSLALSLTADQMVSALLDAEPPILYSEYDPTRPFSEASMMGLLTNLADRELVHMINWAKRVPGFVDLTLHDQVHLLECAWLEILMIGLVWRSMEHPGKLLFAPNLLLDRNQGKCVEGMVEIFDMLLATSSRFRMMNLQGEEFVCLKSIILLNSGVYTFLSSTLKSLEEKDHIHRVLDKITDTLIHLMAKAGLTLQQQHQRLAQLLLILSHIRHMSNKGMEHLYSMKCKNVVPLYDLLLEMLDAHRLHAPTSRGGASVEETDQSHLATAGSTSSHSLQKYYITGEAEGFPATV
# Outline: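 Compound effects are measured against 17beta-estradiol stimulation in HEK293 cells with a UAS-controlled beta-lactamase reporter for ER-alpha. Exposure lasts 18 hr at 37C; LiveBLAzer B/G FRET substrate follows for 2 hr at room temperature.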
# [5] = qHTS assay to identify small molecule antagonists of the estrogen receptor alpha (ER-alpha) signaling pathway - cell viability counter screen (AID 743074; calls by dose curve;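 note: HEK293 cells carrying ER-alpha-UAS-bla reporter stimulated with 17beta-estradiol; nearly all actives have a fitted effect of over 45% in size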)
# [6] = target: Estrogen receptor (Homo sapiens) (UniProt P03372); assay: qHTS assay to identify small molecule agonists of the estrogen receptor alpha (ER-alpha) signaling pathway (AID 743075; calls by dose curve; note: potency is the fitted concentration of half-maximal effect)
# [7] = target: Estrogen receptor (Homo sapiens) (UniProt P03372); assay: qHTS assay to identify small molecule agonists of the estrogen receptor alpha (ER-alpha) signaling pathway using the BG1 cell line (AID 743079); details: BG1Luc4E2 cells, ERE-luciferase agonist, 22 h; activation: at 70.3 µM (top of the series) unless noted; note: nearly all actives have a fitted effect of over 20% in size; note: potency is the fitted concentration of half-maximal effect
# [8] = qHTS assay to identify small molecule antagonists of the estrogen receptor alpha (ER-alpha) signaling pathway using the BG1 cell line (AID 743080; calls by dose curve;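 note: BG1 cells stimulated with 17beta-estradiol alongside compound; nearly all actives have a fitted effect of over 25% in size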)
# Outline: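 Luciferase inhibition measured with ONE-Glo after 30 min at RT in BG1Luc4E2 cells given test compounds and 17beta-estradiol for 21.5 h at 37 C; CellTiter-Fluor viability read in the same wells beforehand.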
# [9] = qHTS assay to identify small molecule antagonists of the estrogen receptor alpha (ER-alpha) signaling pathway using the BG1 cell line - cell viability counter screen (AID 743081);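 note: compound given together with 17beta-estradiol as the ER stimulus; nearly all actives have a fitted effect of over 45% in size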
# Aromatase (Homo sapiens) = Aromatase (Homo sapiens) (UniProt P11511); assay: qHTS assay to identify aromatase inhibitors (AID 743083); note: nearly all actives have a fitted effect of over 55% in size
# Sequence of Aromatase (Homo sapiens) (P11511 whole entry, looked up): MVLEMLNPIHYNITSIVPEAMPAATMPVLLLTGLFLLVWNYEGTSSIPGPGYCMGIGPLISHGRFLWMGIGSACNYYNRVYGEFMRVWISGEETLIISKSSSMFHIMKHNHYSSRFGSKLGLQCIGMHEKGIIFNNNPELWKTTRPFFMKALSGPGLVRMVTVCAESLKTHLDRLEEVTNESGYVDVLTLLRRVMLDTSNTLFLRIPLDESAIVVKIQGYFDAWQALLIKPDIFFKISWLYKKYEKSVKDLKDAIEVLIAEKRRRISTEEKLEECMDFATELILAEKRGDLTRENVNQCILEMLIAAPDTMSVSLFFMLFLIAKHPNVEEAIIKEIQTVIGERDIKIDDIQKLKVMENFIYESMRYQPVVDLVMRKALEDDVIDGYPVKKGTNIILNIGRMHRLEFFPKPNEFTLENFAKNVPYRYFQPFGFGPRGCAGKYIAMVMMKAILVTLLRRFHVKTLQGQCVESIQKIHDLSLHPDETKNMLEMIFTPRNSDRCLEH
# [10] = qHTS assay to identify aromatase inhibitors - cell viability counter screen (AID 743084);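 note: cells stimulated with testosterone during compound exposure; nearly all actives have a fitted effect of over 55% in size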
# [11] = target: Aryl hydrocarbon receptor (Homo sapiens) (UniProt P35869); assay: qHTS assay to identify small molecule that activate the aryl hydrocarbon receptor (AhR) signaling pathway (AID 743085);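 note: HG2L7.5c1 human HepG2 liver cells with stably integrated DRE-driven firefly reporter; nearly all actives have a fitted effect of over 15% in size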
# Sequence of Aryl hydrocarbon receptor (Homo sapiens) (P35869 whole entry, looked up): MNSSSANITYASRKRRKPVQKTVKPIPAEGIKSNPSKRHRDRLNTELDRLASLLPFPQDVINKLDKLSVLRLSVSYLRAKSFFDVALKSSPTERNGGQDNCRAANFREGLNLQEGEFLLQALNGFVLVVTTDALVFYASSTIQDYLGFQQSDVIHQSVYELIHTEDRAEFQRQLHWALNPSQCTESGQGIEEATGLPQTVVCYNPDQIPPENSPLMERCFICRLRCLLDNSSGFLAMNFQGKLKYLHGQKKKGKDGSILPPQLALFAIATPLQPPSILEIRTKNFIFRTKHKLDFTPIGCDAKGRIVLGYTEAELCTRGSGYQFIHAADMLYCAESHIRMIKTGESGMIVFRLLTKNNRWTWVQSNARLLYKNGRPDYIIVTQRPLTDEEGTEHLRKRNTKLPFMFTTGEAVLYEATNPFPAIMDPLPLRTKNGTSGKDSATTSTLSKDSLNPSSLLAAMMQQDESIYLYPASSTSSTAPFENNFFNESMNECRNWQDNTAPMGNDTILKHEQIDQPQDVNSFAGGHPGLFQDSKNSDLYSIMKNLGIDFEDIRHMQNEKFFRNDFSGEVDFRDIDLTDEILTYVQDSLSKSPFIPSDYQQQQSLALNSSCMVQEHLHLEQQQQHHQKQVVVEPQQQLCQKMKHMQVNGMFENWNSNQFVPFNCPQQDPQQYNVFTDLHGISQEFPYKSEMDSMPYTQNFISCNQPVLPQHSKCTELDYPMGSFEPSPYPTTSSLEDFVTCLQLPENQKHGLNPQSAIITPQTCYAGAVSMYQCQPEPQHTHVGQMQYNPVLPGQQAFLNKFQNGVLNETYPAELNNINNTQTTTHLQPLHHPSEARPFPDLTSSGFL
# Outline: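 24 h compound exposure, 37C, HepG2-derived HG2L7.5c1 cells with DRE-responsive luciferase. Readouts: fluorescence viability, then luminescence at room temperature after 30 min.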
# [12] = target: Peroxisome proliferator-activated receptor gamma (Homo sapiens) (UniProt P37231); assay: qHTS assay to identify small molecule agonists of the peroxisome proliferator-activated receptor gamma (PPARg) signaling pathway (AID 743094; active = well fitted activation curve with a large enough effect in the signal ratio in the repeat runs, not every such curve was filed as active; inconclusive = weak or mixed curves, or effect the other way; inactive = no such curve, though single readings can be large or run the other way; the % refers to the signal ratio)
# Sequence of Peroxisome proliferator-activated receptor gamma (Homo sapiens) (P37231 whole entry, looked up): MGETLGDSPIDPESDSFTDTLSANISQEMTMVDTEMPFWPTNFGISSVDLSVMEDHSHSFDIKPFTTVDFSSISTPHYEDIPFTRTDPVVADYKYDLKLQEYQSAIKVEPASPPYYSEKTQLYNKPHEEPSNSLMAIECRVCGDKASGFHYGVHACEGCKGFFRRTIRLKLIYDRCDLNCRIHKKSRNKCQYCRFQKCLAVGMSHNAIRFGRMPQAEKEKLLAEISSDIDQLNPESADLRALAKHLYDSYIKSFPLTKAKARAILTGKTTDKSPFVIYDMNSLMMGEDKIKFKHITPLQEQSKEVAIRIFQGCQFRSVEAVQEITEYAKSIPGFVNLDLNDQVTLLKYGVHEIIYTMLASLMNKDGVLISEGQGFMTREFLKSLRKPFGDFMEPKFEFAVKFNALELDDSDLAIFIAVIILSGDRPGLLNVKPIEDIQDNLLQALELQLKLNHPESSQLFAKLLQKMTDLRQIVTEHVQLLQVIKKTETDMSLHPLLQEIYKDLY
# Outline: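 Beta-lactamase FRET fluorescence was the read-out after a 1 h room-temperature substrate step, following 17 h compound treatment at 37C of HEK293H cells expressing a UAS-driven bla reporter responsive to PPARg.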
# [13] = target: Peroxisome proliferator-activated receptor gamma (Homo sapiens) (UniProt P37231); assay: qHTS assay to identify small molecule antagonists of the peroxisome proliferator-activated receptor gamma (PPARg) signaling pathway (AID 743191; calls by dose curve; note: nearly all actives have a fitted effect of over 30% in size; note: potency is the fitted concentration of half-maximal effect)
# Outline: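 Beta-lactamase reporter under UAS control in HEK293H PPARg-bla cells; compound treatment 17 h at 37C. Read-out: fluorescence intensity after 1 h room-temperature incubation with LiveBLAzer B/G FRET substrate.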
# [14] = qHTS assay to identify small molecule antagonists of the peroxisome proliferator-activated receptor gamma (PPARg) signaling pathway - cell viability counter screen (AID 743194); details: Potency: co-treated with 50 nM rosiglitazone unless noted; note: nearly all actives have a fitted effect of over 55% in size
# Outline: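 Viability was measured as CellTiter-Glo luminescence in GeneBLAzer PPARg UAS-bla HEK293H cells. These cells had been exposed 17 h at 37 C to compounds together with rosiglitazone at 50 nM final, with the beta-lactamase readout taken in the same wells.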
# [15] = qHTS assay for small molecule agonists of the antioxidant response element (ARE) signaling pathway (AID 743202; active = well fitted activation curve with a large enough effect in the signal ratio in the repeat runs, not every such curve was filed as active; inconclusive = weak or mixed curves, or effect the other way; inactive = no such curve, though single readings can be large or run the other way; the % refers to the signal ratio)
# Outline: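 An ARE-responsive beta-lactamase gene stably integrated in HepG2 cells serves as reporter. After 5 h plating and 16 h compound incubation at 37 C, fluorescence of the B/G FRET substrate was measured.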
# [16] = qHTS assay for small molecule agonists of the antioxidant response element (ARE) signaling pathway - cell viability counter screen (AID 743203; calls by dose curve; note: nearly all actives have a fitted effect of over 55% in size)
# Outline: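 HepG2 cells carrying ARE-driven beta-lactamase; 2,000 cells/well; 5 hrs plating; compound pinned from DMSO; 16 hrs 37C/5% CO2; CellTiter-Glo added; 30 min RT; luminescence.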
# [17] = qHTS assay for small molecule activators of the heat shock response signaling pathway - cell viability counter screen (AID 743209); note: nearly all actives have a fitted effect of over 50% in size
# Outline: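 Luminescence from CellTiter-Glo, added after the beta-lactamase FRET read, gave the viability signal. Cells were HSE-bla HeLa treated with DMSO-dissolved compounds for 5 h at 37 C following overnight plating.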
# [18] = qHTS assay for small molecule activators of the heat shock response signaling pathway (AID 743210; active = well fitted activation curve with a large enough effect in the signal ratio in the repeat runs, with a control signal flat, not every such curve was filed as active; inconclusive = weak or mixed curves; the % refers to the signal ratio;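 note: HeLa cells with beta-lactamase reporter driven by heat shock elements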)
# Outline: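 In HSE-bla HeLa cells, 5 h compound incubation (37 C) precedes addition of LiveBLAzer B/G substrate; after 2.5 h at room temperature, fluorescence intensity indicates reporter induction.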
# [19] = qHTS assay to identify small molecule that activate the aryl hydrocarbon receptor (AhR) signaling pathway - cell viability counter screen (AID 743086);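 note: HepG2 liver cells carrying the AhR DRE luciferase reporter; nearly all actives have a fitted effect of over 45% in size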
# Outline: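 Cytotoxicity counter screen: CellTiter-Fluor signal (30 min, 37 C) in 4000 HepG2 cells/well carrying the DRE-luciferase reporter, following 24 h compound exposure at 37 C.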
SMILES,Potency [1],Potency [2],Potency [3],Potency [4],Potency [5],Potency [6],Potency [7],Potency [8],Potency [9],Potency (Aromatase (Homo sapiens)),Potency [10],Potency [11],Potency [12],Potency [13],Potency [14],Potency [15],Potency [16],Potency [17],Potency [18],Potency [19]
COc1ccc(C=O)cc1OC,inactive,inactive,inactive,inactive,inactive,inactive,inactive and 6.86 µM (active),inactive,inactive,inactive,inactive,inactive,inactive,inactive,inactive,inactive,inactive,inactive,inactive,–
ClC(Cl)=C(Cl)C(Cl)=C(Cl)Cl,inactive,inactive,inactive,inactive,inactive,inactive,inactive,inactive,inactive,inactive,inactive,inactive,inactive,inactive,inactive,inactive,inactive,inactive,inactive,inactive
CC(C)Nc1nc(Cl)nc(NC(C)C)n1,inactive,inactive,inactive,inactive,inactive,inactive,inactive,inactive,inactive,inactive,inactive,inactive,inactive,inactive,inactive,inactive,inactive,inactive,inactive,inactive
CNC(=O)CSP(=S)(OC)OC,inactive,inactive,inactive,inactive,inactive,inactive,inactive,inactive,inactive,inactive,inactive,inactive,inactive,inactive,inactive,inactive,inactive,inactive,inactive,inactive
Clc1ccc(C(Cl)(Cl)Cl)cc1,inactive,inactive,inactive,inactive,inactive,inactive,inactive and 30.6 µM (active),inactive,inactive,inactive,inactive,inactive,inactive,–,inactive,inactive,inactive,inactive,inactive,–
CC(C)=CC1C(C(=O)OCc2cccc(Oc3ccccc3)c2)C1(C)C (stereo not given),inactive,inactive,inactive,inactive,inactive,inactive,inactive,inactive,inactive,inactive,inactive,inactive,–,–,inactive,inactive,inactive,inactive,inactive,inactive
CC(C)COC(=O)c1ccccc1C(=O)OCC(C)C,inactive,inactive,inactive,inactive,inactive,13.8 nM [inconclusive] (active) and inactive,21.7 µM (active),inactive,inactive,inactive,inactive,inactive,inactive,inactive,inactive,inactive,inactive,inactive,inactive,inactive
CCCCCCCCCCCCCl,inactive,inactive,inactive,inactive,inactive,54.2 µM [activator] (active) and inactive,30.2 µM (active) and inactive,inactive,inactive,inactive,inactive,inactive,inactive,–,inactive,inactive,inactive,inactive,inactive,inactive
OC(c1ccc(Cl)cc1)(c1cncnc1)c1ccccc1Cl (stereo not given),inactive,61.1 µM (active),inactive,54.9 µM [inconclusive] (active),inactive,17.7 µM [activator] (active) and 61.6 µM [inconclusive] (active),9.69 µM (active),inactive,inactive,–,inactive,inactive,–,54.9 µM (active),inactive,–,inactive,inactive,inactive,–
O=NN1CCOCC1,inactive,inactive,inactive,inactive,inactive,inactive,inactive,inactive,inactive,inactive,inactive,inactive,inactive,inactive,inactive,inactive,inactive,inactive,inactive,inactive
Clc1cccc(C(Cl)(Cl)Cl)n1,inactive,inactive,inactive,inactive,inactive,inactive,inactive,inactive,inactive,inactive,inactive,–,inactive,–,inactive,inactive,inactive,inactive,inactive,inactive
OCCOCCO,inactive,inactive,inactive,inactive,–,inactive,inactive,inactive,inactive,inactive,inactive,inactive,inactive,inactive,inactive,inactive,inactive,inactive,–,–
